Compound activity: PubChem, National Center for Advancing Translational Sciences (NCATS)
Pol eta inh: inhibitors of human DNA polymerase eta; recombinant Pol eta, fluorescent DNA replication assay; AID 588591; Q9Y253; Potency, µM (top dose mostly 114 µM), for the others: top-dose activity change, negative = inhibition, usual class: inhibitors; actives 1.2% (n = 390,000); note: % is set by controls: 0 for no effect and ±100 for the full control effect
Target sequence (Q9Y253 whole entry, looked up): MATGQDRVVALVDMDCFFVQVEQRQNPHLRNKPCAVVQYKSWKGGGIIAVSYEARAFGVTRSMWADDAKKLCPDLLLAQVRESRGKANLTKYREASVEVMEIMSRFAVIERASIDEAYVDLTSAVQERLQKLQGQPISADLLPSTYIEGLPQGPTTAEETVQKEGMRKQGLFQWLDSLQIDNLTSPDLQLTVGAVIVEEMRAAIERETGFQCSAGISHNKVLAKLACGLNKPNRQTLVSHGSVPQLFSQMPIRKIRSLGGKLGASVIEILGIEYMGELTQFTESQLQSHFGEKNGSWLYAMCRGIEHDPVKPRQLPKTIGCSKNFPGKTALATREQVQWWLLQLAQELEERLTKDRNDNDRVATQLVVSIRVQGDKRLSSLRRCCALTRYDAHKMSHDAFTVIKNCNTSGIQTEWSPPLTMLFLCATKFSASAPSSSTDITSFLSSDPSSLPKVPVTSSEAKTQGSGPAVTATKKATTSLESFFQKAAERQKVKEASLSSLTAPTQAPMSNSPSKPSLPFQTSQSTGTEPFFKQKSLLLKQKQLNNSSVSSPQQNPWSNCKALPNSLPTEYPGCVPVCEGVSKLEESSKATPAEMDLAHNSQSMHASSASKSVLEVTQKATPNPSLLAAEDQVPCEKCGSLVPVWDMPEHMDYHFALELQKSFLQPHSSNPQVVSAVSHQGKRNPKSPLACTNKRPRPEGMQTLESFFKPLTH
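Pol eta (10 nM) was preincubated with compounds for 15 min at room temperature, after which fluorescent replication substrate (50 nM final) was added to start the reaction. Fluorescence was read kinetically at 0 and 10 min.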
POLK inh: inhibitors of human DNA polymerase kappa; purified Pol kappa, fluorescent DNA synthesis assay, 10 min; Potency, µM (doses to about 107 µM), inactives show at the highest dose activity, negative = inhibition, hits mostly inhibitors; actives 0.53% (n = 400,000); note: % is set by controls: 0 for no effect and ±100 for the full control effect
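Kinetic fluorescence screen: compound preincubated 15 min RT with 10 nM enzyme; 50 nM substrate (final) initiates; reads at 0/10 min.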
Pol iota inh: inhibitors of human DNA polymerase iota | Q9UNA4 | Pol iota fluorescent replication assay, 10 min | Potency, µM (doses to about 115 µM), without a hit: at the top dose activity, negative = inhibition, actives largely listed as inhibitors | actives 1% (n = 390,000) | AID 588590
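Pol iota at 10 nM preincubated 15 min with compounds at room temperature; reaction started with fluorescent substrate, 50 nM final. Fluorescence read kinetically at 0 and 10 min; buffer-only wells as negative control.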
WRN helicase inh: blocks human WRN helicase; WRN helicase unwinding, fluorescent forked duplex, kinetic; Potency, µM (doses to about 114 µM), inactives show top-dose activity change, negative = inhibition, usual class: inhibitors; actives 0.46% (n = 360,000); Q14191; note: % is set by controls: 0 for no effect and ±100 for the full control effect; nearly all actives have a fitted effect of over 55% in size
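WRN at 20 nM final was preincubated with compound for 15 min at room temperature; reaction started with 100 nM forked duplex oligonucleotide carrying fluorophore and quencher plus 2 mM ATP (final). Unwinding followed kinetically by red fluorescence (ex 525/em 598 nm).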
POLB inh: blocks human DNA polymerase beta activity; P06746; Pol beta primer extension/strand displacement, fluorescence kinetic; Potency, µM (top dose mostly 114 µM), for inactives: at the highest dose activity change, negative = inhibition, most hits filed as inhibitors; actives 1.3% (n = 340,000); AID 485314; note: % is set by controls: 0 for no effect and ±100 for the full control effect
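Preincubation: enzyme (10 nM) with compound, 15 min, RT. Reaction: substrate added to 50 nM final. Reads: 0 and 10 min. Analysis: normalized, Hill fit.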
FEN1 inh: human FEN1 inhibition. Recombinant FEN1 flap cleavage, fluorescence, 15 min. Potency, µM (top dose mostly 114 µM), inactives show at the highest dose activity change, negative = inhibition, most hits filed as inhibitors. actives 0.35% (n = 390,000). AID 588795; note: % is set by controls: 0 for no effect and ±100 for the full control effect; nearly all actives have a fitted effect of over 65% in size
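Steps: FEN1 (10 nM) dispensed; compound added by pin tool; 15 min at room temperature; substrate added to 50 nM final; reads at 0 min and 15 min; data normalized and fitted (four-parameter Hill).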
* = called active by the depositor; ? = inconclusive; . = no result shown; [ ] = another dose, or the depositor's remark. Rows were chosen to be rich in hits. Some 2.4% of all compounds tested hit in one or more screens of this group. Calls come from the whole dose curve; as a rule, active = well fitted curve in the direction sought with a large enough effect; inconclusive = small, poorly fitted or top-dose-only effect, or another doubt; inactive = no such curve, though single readings can be large; an effect the other way counts as inactive or inconclusive. Potency is the fitted concentration of half-maximal effect.

SMILES | Pol eta inh | POLK inh | Pol iota inh | WRN helicase inh | POLB inh | FEN1 inh
CCN(CC)c1ccc2nc3c4ccccc4c(=O)cc-3oc2c1 | -24% | -16%[60.1 µM] | 60% | ? | ? | ?
O=C(NCCc1ccccc1)c1ccc(=O)oc1 | -5% | -10% | 8% | 15% | 19% | -2%
CCOC(=O)COc1ccc(/C=C(\C#N)c2nc3ccc(C)cc3[nH]2)cc1OC | 79µM* | ? | ? | . | 11µM* | 7%
Oc1ccccc1C=Nc1cccc2ccccc12 | -19% | -9% | 62% | 3% | -1% | 21%
C[C@@H](Oc1ccc(Oc2cnc3ccc(Cl)cc3n2)cc1)C(=O)O | -2%[57.1 µM] | . | 6%[58.9 µM] | . | 24%[57.1 µM] | .
Clc1ccc2oc(-c3ccccc3)cc(=NCCCN3CCOCC3)c2c1 | -20% | 2% | 62% | -3% | -16% | -20%
CCOC(=O)c1c(NC(=O)CSc2nnnn2-c2ccccc2)sc2c1CCC(C)C2 (configuration not stated) | -22% | -3% | 22% | -7% | 19% | -17%
Cc1ccc(N(CC(O)COCc2ccco2)S(=O)(=O)c2ccc(C)cc2)cc1 (configuration not stated) | 50µM* | 89µM* | ? | ? | 22µM* | -19%
CC(C)c1ccc(NC(=O)CSc2nc3ccccc3nc2Cc2ccccc2)cc1 | -4% | -6%[60.1 µM] | 15% | . | -17% | -9%
C=CCn1c(C)cc(C(=O)COC(=O)c2ccc3c(c2)NC(=O)CS3)c1C | ? | ? | ? | -5%[11.6 µM] | 40µM* | 5%
COc1ccc(Cc2nnc(SCC(=O)Nc3cc(Cl)ccc3OC)[nH]c2=O)cc1 | -18% | -13% | 9% | -25% | . | -11%
O=C1/C(=C/c2ccncc2)CCc2ccccc21 | 79µM* | 6% | -12% | 5%[11.6 µM] | 0% | -4%
Cc1cc(Br)ccc1OCC(=O)NNC(=O)C(=O)Nc1ccccc1 | -16% | -19% | ? | -23% | 28µM* | -13%
O=C(COc1ccc(Cl)cc1Cl)Nc1ccc(C(=O)Nc2ccccc2C(=O)O)cc1 | 8% | -33% | ? | -29% | 32µM* | -18%
CCCCOC(=O)c1ccc(NC(=O)Cc2coc3c(C)c(C)ccc23)cc1 | -15% | 3% | 3% | . | 8% | -4%
COCCOC(=O)C1=C(C)NC2(O)c3ccccc3C(=O)C12O (configuration not stated) | -2% | 4%[60.1 µM] | 32µM* | -1% | -1% | 15%
O=C(O)C1C2C=CC(C2)C1C(=O)NCCc1ccncc1 (configuration not stated) | ? | -19% | -13% | 2% | 50µM* | 4%
CC(C)CCNC(=O)C1CCN(S(=O)(=O)c2ccc3c(c2)CC(C)N3C(=O)C2CCC2)CC1 (configuration not stated) | -10% | 3% | -2% | -6% | 56µM* | -14%
O=S(=O)(c1ccccc1)c1nnn2c1nc(NCc1ccccc1)c1cc(Cl)ccc12 | -8% | -5% | 31% | . | -3% | -5%
O=C(COC(=O)c1ccc(Br)o1)NCc1ccc2c(c1)OCO2 | -6% | -8% | 7% | -1% | . | -1%
CCOc1ccc(CCNC(=O)c2cc3c(=O)n(C)c4ccccc4c3n2C)cc1OCC | -13% | -14% | 12% | . | 7% | -4%
COc1ccc(-c2noc(CSc3nnc(-c4ccncc4)n3-c3ccc(C)c(C)c3)n2)cc1 | -25% | -2% | 1% | . | -22% | 2%
O=[N+]([O-])c1cccnc1S(=O)(=O)c1ccccc1 | -2% | -4% | 27% | -29% | 13% | 12%
CCn1c2ccccc2c2cc(/C=N/NC(=O)c3ccncc3)ccc21 | ? | -29% | 74% | -7% | 16µM* | ?
Cc1ccc(NCC(O)Cn2cnc3c2c(=O)n(C)c(=O)n3C)cc1 (configuration not stated) | 6% | -11% | 195% | -9% | 13µM* | 1%
SMILES | Pol eta inh | POLK inh | Pol iota inh | WRN helicase inh | POLB inh | FEN1 inh
NS(=O)(=O)c1nn2cc(-c3ccccc3)nc2s1 | . | -17%[60.1 µM] | . | . | . | .
O=C(CSc1ccsc1[N+](=O)[O-])NC1CCCC1 | 56µM* | -51% | 45µM* | -6%[11.6 µM] | ? | 4%
N/C(=N\OC(=O)c1ccc(Cl)c(Cl)c1)c1ccccn1 | -12% | -11% | 18% | -1% | 17% | 5%
CC(C)(C)n1ncc2c(=O)n(Cc3cc(F)c(F)cc3Cl)cnc21 | . | 8% | 9% | . | . | -16%
CC1(C)OC(=O)C(=CNc2cccc(O)c2)C(=O)O1 | -11% | 0% | 27% | -5% | 19% | -16%
Cc1ccc(-n2c(SCC(=O)Nc3ccc4c5c(cccc35)CC4)nc(O)c(C)c2=O)cc1 | -19% | -4% | -8% | -23% | 16% | -3%
CC(C)(C)c1ccc(C(=O)C[n+]2cccc(Br)c2)cc1 | . | -12% | 12% | . | . | -2%
Cc1ccc(C)c(N(CC(=O)NCCSCc2ccco2)S(C)(=O)=O)c1 | 22µM* | 79µM* | ? | -35% | 28µM* | -13%
CCc1nnc(NC(=O)[C@@H]2CCCN2C(=O)c2cccs2)s1 | . | 1% | ? | . | . | 6%
O=[N+]([O-])c1ccc2c(c1)S(=O)(=O)C=C2 | . | -18%[60.1 µM] | . | . | . | .
CC(=O)OC1(C(F)(F)F)Oc2ccccc2NC1=O (configuration not stated) | -4% | -9% | -8% | -2% | 79µM* | ?
CCCC[C@@H](C=O)NC(=O)[C@H](CC(C)C)NC(=O)OCc1ccccc1 | . | 3%[19.4 µM] | . | . | . | .
COc1ccc(NC(=O)Cn2nnc(-c3nc(-c4ccncc4)no3)c2N)cc1OC | . | -6% | 25% | . | 79µM* | 12%
Cc1c(C)c2ccc(O[C@@H]3O[C@H](CO)[C@H](O)[C@H](O)[C@H]3O)cc2oc1=O | -11% | 15% | -5% | 4% | 6% | -2%
NC(=O)COc1ccc2cc(-c3ccc(F)cc3)c(=O)oc2c1 | -27% | -7% | -3% | 1% | 25µM* | 10%
COc1ccc2cc(C(=O)Nc3ccccc3)sc(=O)c2c1OC | ? | ? | 18% | -35% | 22µM* | 1%
COc1ccc(/C=N\NC(=O)c2cc(O)c(O)c(O)c2)cc1CN1CCN(c2ccc(F)cc2)CC1 | ? | ? | -22% | -2% | ? | 14µM*
C/C(=N\Nc1nc(-c2cc(C)ccc2C)cs1)c1cc2c(ccc3ccccc32)oc1=O | -18% | 79µM* | ? | -30% | ? | -10%
COCCN(CCOC)Cc1c(O)ccc2c1O/C(=C\c1ccco1)C2=O | ? | ? | ? | 2%[11.6 µM] | 10µM* | -35%
